# Measured values as given in publication PMC4336329 (PLoS ONE, 2015).
# In all, about 310,000 compounds went through this assay and about 14,000 (4.5%) showed an effect of 50% or more. The effect is printed as a negative number. What follows is part of a selection rich in strong results, with near analogues and random picks from the rest.
# Target: human ether-à-go-go-related gene (hERG) potassium channel (human, UniProt Q12809)
# Assay: primary screen, population patch clamp on CHO cells stably expressing hERG; higher = less effect of the substance
# 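Also: peak tail current of the secondary pulse compared with the same well before compound.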
# human ether-à-go-go-related gene (hERG) potassium channel, sequence (Q12809 whole entry, looked up): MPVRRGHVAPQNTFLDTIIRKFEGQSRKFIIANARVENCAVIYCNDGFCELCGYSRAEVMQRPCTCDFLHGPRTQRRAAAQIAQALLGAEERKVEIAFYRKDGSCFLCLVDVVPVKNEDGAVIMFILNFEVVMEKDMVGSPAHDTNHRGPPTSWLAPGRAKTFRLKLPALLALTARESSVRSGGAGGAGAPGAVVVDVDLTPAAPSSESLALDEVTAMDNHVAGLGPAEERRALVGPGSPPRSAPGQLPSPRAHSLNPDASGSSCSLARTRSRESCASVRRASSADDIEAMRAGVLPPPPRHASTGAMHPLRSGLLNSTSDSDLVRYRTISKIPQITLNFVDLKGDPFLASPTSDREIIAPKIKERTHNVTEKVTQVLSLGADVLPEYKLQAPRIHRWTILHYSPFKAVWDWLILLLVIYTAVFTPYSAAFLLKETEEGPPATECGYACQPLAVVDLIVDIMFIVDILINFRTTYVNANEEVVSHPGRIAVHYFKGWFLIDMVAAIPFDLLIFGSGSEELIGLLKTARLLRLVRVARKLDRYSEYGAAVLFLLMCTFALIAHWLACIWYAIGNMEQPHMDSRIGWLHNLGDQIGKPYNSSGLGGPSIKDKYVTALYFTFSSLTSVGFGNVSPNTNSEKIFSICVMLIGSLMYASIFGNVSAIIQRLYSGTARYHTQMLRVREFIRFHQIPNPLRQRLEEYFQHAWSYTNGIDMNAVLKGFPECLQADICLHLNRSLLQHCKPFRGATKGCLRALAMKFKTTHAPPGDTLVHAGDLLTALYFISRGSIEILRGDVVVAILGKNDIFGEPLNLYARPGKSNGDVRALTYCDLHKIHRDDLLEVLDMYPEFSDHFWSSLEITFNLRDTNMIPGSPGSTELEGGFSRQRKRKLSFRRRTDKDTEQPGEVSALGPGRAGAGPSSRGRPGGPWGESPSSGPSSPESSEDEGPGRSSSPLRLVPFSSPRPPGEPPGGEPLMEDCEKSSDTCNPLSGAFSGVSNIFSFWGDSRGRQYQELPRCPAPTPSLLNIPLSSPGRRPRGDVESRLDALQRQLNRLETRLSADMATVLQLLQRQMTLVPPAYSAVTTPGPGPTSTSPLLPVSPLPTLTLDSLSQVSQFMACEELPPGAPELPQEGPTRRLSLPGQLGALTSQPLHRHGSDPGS
row,SMILES,"hERG current change (%, negative = inhibition) at 10uM [%]"
1,CCCCN(CC)CCNC(=O)CN1C(=O)COc2ccc(S(=O)(=O)N3CCCC3)cc21,-3.34
2,O=C(c1cccc2ccccc12)N1CCN=C1SCc1ccc([N+](=O)[O-])cc1,-10.7
3,O=C(COC(=O)c1cc([N+](=O)[O-])ccc1N1CCOCC1)NCc1ccc(Cl)cc1Cl,-63
4,CC1CCN(CC(C)CNC(=O)c2cc(-c3ccccn3)nc3ccccc23)CC1 (centres unmarked),-62.5
5,COc1ccc(C(=O)NCc2ccc(N3CCN(C)CC3)cc2)cc1,5.1
6,COc1cc(CNc2ccc3c(c2)CCC3)cc(OC)c1O,12.2
7,Cc1cccnc1NC(=S)NCc1ccco1,-2.97
8,Cn1c(=O)c2c(nc(CN3CCN(Cc4ccccc4)CC3)n2Cc2ccc(Cl)cc2)n(C)c1=O,-68
9,Cc1ncc(CN2CCC(C(=O)Nc3ccc(-n4cccn4)cc3)CC2)s1,-21.2
10,COc1ccc(NS(=O)(=O)c2ccc(NC(=O)C3CC3)cc2)cc1,18.6
11,COc1ccccc1-c1cc(C(=O)Nc2c(C)n(C)n(-c3ccccc3)c2=O)no1,-34.9
12,C[C@]12C=CC(=O)C=C1CC[C@@H]1[C@@H]2[C@@H](O)C[C@@]2(C)[C@H]1CC[C@]2(O)C(=O)COC(=O)CCC(=O)NCCc1ccc(O)cc1,12.8
13,CC(=O)c1ccc(S(=O)(=O)Nc2cc3c(cc2C(C)=O)OCO3)cc1,21.2
14,CCOC(=O)c1cc(S(=O)(=O)N(C)Cc2ccccc2)cn1C,-11.7
15,Nn1cnnc1SCC(=O)Nc1ccc(C2CCCCC2)cc1,12.5
16,NC(=O)NCCN1CCN(c2ncc(C(F)(F)F)cc2Cl)CC1,-33.7
17,Cc1ccc(SCC(=O)Nc2ccc(F)cc2[N+](=O)[O-])cc1C,11.7
18,CCC(=NCCc1ccccc1)c1c(O)[nH]c(=O)[nH]c1=O,10.1
19,COc1cc(C(=O)NC(c2ccccc2)c2ccccc2)cc(OC)c1C,15.2
20,COc1ccc(N2CCN(C(=O)C3CCCN(S(=O)(=O)c4ccc(C)cc4)C3)CC2)cc1 (centres unmarked),-53.4

row,SMILES,"hERG current change (%, negative = inhibition) at 10uM [%]"
1,C/C(CC(=O)Nc1ccc2c(c1)OCCO2)=N\NC(=O)c1ccc([N+](=O)[O-])cc1Cl,-5.37
2,COc1ccc(CCNCc2ccncc2)cc1.O=C(O)C(=O)O,-13.7
3,Cc1nnc(Nc2ccc(O)cc2)[nH]c1=O,27.7
4,CCOc1ccccc1N(CC(=O)NC1CCCCC1)C(=O)CCC(=O)Nc1cc(C)ccn1,3.35
5,O=S(=O)(Cc1ccccc1)NCC1CCCN(Cc2ccc3nonc3c2)C1 (centres unmarked),-51.2
6,OC1(c2cccs2)CN(c2ccc(Cl)cc2)C2=[N+]1CCCS2.[Br-] (centres unmarked),-73.6
7,COC(=O)c1ccc(NC(=O)CCS(=O)(=O)c2ccc(Br)cc2)cc1,28.8
8,CC(C)(C)OC(=O)NCCCC1=CC2=CC(=O)C(C)(OC(=O)c3ccco3)C(=O)C2=CO1 (centres unmarked),5.99
9,Cc1[nH]nc(-c2ccc(OCc3cnn(-c4ccccc4)c3)cc2O)c1Oc1ccc(F)cc1,22.6
10,CCCCCCn1c(=O)[nH]c2c(c1=O)CCC2,-3.06
11,CN(c1ccc(OCC(=O)OCC(=O)Nc2ccc(F)cc2)cc1)S(=O)(=O)c1ccc(Cl)cc1,-59.2
12,O=[N+]([O-])c1ccccc1S(=O)(=O)NCCSc1ccccc1,4.87
13,Cn1c(CN2CCCC2)nc2cc(NC(=O)COc3ccc(Cl)cc3)ccc21,-69.2
14,CCOc1ccc(CCNC(=O)c2nnc(Cc3ccc(F)cc3)o2)cc1OCC,-1.78
15,CC(C)(CO)Nc1nc(N2CCCC2)nc(N2CCCC2)n1,-13.8
16,CC(C)(C)C(=O)NC(NC(=O)C(C)(C)C)c1ccc([N+](=O)[O-])cc1,8.18
17,OCC1(Cc2ccccc2Cl)CCN(C/C=C/c2ccccc2)CC1,-68.4
18,O=C(c1ccc(OC2CCN(CCCc3ccccc3)CC2)cc1)N1CCCC1,-69.8
19,S=C(NC1CCCCC1)N1CCn2cccc2C1c1cccnc1 (centres unmarked),-8.63
20,CC(C)N1CCC(N2CCN(Cc3nc4ccccc4s3)CC2CCO)CC1 (centres unmarked),-33.4

row,SMILES,"hERG current change (%, negative = inhibition) at 10uM [%]"
1,Cc1csc(NC(=O)CCc2c(C)nc3cc(-c4cccc(F)c4)nn3c2C)n1,-17.3
2,Cc1cc(C)nc(OC(C(=O)O)C(OCc2ccccc2)(c2ccccc2)c2ccccc2)n1 (centres unmarked),21.7
3,Cc1ccc(OCCSc2nnc(-c3cccs3)n2C)cc1,-37
4,CN1CCc2c(sc3c2C(=O)NC(/C=C\c2ccccc2)N3)C1 (centres unmarked),-58.6
5,COc1ccc(C(=O)OCC(=O)NC2CC2)cc1S(=O)(=O)N(C)Cc1ccccc1,-53.8
6,COc1ccc(NCc2ccc3c(c2)OCO3)cc1Cl,-4.31
7,COCCn1c(SCC(=O)Nc2ccc(OC)cc2)nnc1-c1ccoc1C,-3.58
8,CC(C)c1ccc(NC(=S)NCCc2c[nH]c3ccccc23)cc1,10.8
9,O=C(NCc1ccccc1)c1ccc(Br)o1,8.67
10,CCOc1cc(-c2nc3c(C)cccn3c2NCC2CCCO2)ccc1O.CNC.Cl (centres unmarked),-43.9
11,CCOC(=O)C1CCN(Cc2cnc(Oc3ccc(N)cc3)s2)CC1,-10.6
12,O=S1(=O)C=CC(Nc2cccc(Cl)c2)C1 (centres unmarked),16.7
13,CCOC(=O)c1cccc(N2C(N)=NC(N)=NC2(C)C)c1.Cl,-1.9
14,COCCN=C1N[C@@H](c2ccc(Br)cc2)C(C(=O)OC)=C(C)N1Cc1ccccc1,-55.3
15,COc1ccc(CNC(=O)c2nnn(CC(=O)Nc3cc(C)cc(C)c3)c2N)cc1,11.9
16,COc1ccc(OC)c(Nc2nc(C)nc3c2oc2ccccc23)c1,5.02
17,CCOc1ccc(NC(=O)N2CCC(n3nnc4ccccc43)CC2)cc1,-15.4
18,CCc1ccc(S(=O)(=O)NCCc2cn3cccc(C)c3n2)s1,-16.2
19,CCN1CCCC1CNC(=O)c1ccc2c(c1)NC(=O)/C(=C\c1ccc(C)cc1)S2 (centres unmarked),-42.4
